Data published in paper PMC7862700, “An all-to-all approach to the identification of sequence-specific readers for epigenetic DNA modifications on cytosine”.

Experiments:
Experiment in all cases: DAPPL (digital affinity profiling via proximity ligation, sequencing); 10 mM Tris-HCl pH 7.5, 50 mM NaCl, 1 mM DTT, 4% glycerol, room temperature, 30 min; GST-TFs on glutathione beads, 16-mer random dsDNA library, 0.1% formaldehyde crosslink after washing; high values mean tight binding
FLI1 = molecular target: T1, FLI1 (Homo sapiens, UniProt Q01543 1-452); settings: protein: recombinant; tags: N-terminal GST; dsDNA, one strand shown
T1 sequence: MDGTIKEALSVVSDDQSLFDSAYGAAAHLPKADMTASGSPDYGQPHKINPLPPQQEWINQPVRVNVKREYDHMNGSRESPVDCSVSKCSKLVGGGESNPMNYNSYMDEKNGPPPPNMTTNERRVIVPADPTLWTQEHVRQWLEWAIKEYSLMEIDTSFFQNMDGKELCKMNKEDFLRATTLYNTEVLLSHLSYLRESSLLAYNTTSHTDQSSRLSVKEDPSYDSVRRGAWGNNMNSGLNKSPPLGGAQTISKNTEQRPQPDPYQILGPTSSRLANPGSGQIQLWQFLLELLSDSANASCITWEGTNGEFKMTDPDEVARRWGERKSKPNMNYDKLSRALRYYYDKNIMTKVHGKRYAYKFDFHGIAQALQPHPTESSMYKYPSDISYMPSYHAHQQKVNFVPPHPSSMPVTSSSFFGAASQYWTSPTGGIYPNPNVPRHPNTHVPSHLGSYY
Summary of the method: (§1)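 GST fusions of human transcription factors were expressed in yeast and captured with glutathione beads. Once given DNA barcodes and pooled alongside a tag-only sample, they were incubated for 30 min at room temperature with 200 nmole of a random double-stranded 16-mer DNA library in Tris/NaCl/DTT/glycerol buffer, then washed, crosslinked (0.1% formaldehyde), proximity-ligated, PCR-amplified and sequenced on an Illumina NextSeq500. The binding signal of each hexamer is its read frequency for a factor divided by its frequency for the tag-only sample.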

ELK1 = molecular target: T2, ELK1 (Homo sapiens, UniProt P19419 1-428); settings: protein: recombinant; tags: N-terminal GST; dsDNA, one strand shown
T2 sequence: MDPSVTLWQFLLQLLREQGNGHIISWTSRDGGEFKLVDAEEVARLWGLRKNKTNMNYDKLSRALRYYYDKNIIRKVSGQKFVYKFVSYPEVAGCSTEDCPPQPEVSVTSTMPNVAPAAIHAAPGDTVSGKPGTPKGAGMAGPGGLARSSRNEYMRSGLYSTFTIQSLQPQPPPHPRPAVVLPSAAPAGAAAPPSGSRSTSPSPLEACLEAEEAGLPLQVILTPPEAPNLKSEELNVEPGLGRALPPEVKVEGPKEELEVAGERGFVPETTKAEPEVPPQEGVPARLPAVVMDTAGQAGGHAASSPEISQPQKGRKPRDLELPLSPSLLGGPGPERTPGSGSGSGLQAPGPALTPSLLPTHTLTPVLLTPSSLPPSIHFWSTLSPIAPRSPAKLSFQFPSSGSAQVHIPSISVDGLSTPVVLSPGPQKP
Summary of the method: as §1

GABPA = molecular target: T3, GABPA (Homo sapiens, UniProt Q06546 1-454); settings: protein: recombinant; tags: N-terminal GST; dsDNA, one strand shown
T3 sequence: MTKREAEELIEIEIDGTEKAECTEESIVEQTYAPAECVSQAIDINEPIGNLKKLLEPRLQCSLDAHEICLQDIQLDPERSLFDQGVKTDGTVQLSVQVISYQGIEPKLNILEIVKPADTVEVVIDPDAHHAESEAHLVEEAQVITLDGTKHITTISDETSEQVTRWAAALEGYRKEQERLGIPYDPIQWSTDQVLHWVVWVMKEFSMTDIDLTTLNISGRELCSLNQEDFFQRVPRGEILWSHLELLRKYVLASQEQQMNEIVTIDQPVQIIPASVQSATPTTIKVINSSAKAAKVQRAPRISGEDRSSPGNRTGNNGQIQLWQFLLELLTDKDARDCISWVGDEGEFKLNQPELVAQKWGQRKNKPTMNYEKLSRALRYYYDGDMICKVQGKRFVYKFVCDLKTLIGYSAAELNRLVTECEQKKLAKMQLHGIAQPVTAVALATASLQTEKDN
Summary of the method: as §1

ERG = molecular target: T4, ERG (Homo sapiens, UniProt P11308 1-479); settings: protein: recombinant; tags: N-terminal GST; dsDNA, one strand shown
T4 sequence: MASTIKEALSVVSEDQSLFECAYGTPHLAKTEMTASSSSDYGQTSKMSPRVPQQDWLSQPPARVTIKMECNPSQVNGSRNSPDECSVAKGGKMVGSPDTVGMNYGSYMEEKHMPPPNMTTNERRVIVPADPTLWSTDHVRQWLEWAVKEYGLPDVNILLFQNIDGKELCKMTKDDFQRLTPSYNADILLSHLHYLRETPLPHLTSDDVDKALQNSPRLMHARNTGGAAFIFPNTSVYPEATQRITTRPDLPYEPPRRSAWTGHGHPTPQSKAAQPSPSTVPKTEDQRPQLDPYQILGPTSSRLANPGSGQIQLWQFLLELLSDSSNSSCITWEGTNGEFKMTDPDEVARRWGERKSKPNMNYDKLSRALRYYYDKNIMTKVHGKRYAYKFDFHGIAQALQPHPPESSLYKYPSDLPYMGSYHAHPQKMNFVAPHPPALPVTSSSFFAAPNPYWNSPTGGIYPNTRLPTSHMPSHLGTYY
Summary of the method: as §1

ELF1 = ELF1 (Homo sapiens, UniProt P32519 1-619); settings: protein: recombinant; tags: N-terminal GST; dsDNA, one strand shown
Summary of the method: as §1

EHF = molecular target: T5, EHF (Homo sapiens, UniProt Q9NZC4 1-300); settings: protein: recombinant; tags: N-terminal GST; dsDNA, one strand shown
T5 sequence: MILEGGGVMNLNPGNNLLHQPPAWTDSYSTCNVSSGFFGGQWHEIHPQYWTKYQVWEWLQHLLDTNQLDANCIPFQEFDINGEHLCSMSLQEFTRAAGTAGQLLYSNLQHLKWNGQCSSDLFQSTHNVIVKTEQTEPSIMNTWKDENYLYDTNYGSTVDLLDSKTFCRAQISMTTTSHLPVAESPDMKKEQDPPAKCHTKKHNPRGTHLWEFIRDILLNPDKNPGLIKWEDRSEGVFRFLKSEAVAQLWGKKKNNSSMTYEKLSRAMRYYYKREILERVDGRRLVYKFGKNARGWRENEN
Summary of the method: as §1

SPI1 = SPI1 (Homo sapiens, UniProt P17947 1-270); settings: protein: recombinant; tags: N-terminal GST; dsDNA, one strand shown
Summary of the method: as §1

SPIB = SPIB (Homo sapiens, UniProt Q01892 1-262); settings: protein: recombinant; tags: N-terminal GST; dsDNA, one strand shown
Summary of the method: as §1

ELK3 = molecular target: T6, ELK3 (Homo sapiens, UniProt P41970 1-407); settings: protein: recombinant; tags: N-terminal GST; dsDNA, one strand shown
T6 sequence: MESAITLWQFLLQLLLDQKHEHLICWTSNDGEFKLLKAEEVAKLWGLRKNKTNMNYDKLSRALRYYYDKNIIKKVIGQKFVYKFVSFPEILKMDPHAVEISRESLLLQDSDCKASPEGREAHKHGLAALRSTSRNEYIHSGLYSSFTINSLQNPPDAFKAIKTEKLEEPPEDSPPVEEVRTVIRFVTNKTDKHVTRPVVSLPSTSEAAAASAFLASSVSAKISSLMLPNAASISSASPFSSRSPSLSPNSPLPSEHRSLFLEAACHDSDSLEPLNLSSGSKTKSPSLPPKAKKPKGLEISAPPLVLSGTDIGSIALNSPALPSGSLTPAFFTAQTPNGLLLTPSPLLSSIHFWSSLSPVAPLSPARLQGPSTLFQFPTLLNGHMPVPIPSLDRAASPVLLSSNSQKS
Summary of the method: as §1

FEV = molecular target: T7, FEV (Homo sapiens, UniProt Q99581 1-238); settings: protein: recombinant; tags: N-terminal GST; dsDNA, one strand shown
T7 sequence: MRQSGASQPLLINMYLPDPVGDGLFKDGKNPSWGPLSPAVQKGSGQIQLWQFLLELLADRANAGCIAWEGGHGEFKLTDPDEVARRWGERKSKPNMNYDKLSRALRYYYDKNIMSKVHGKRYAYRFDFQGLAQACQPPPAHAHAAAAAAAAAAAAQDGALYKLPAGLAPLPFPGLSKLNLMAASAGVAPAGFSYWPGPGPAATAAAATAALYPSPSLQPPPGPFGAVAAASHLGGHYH
Summary of the method: as §1

ETV5 = ETV5 (Homo sapiens, UniProt P41161 1-510); settings: protein: recombinant; tags: N-terminal GST; dsDNA, one strand shown
Summary of the method: as §1

HSF1 = HSF1 (Homo sapiens, UniProt Q00613 1-529); settings: protein: recombinant; tags: N-terminal GST; chain copies: 3; dsDNA, one strand shown
Summary of the method: as §1

SPIC = molecular target: T8, SPIC (Homo sapiens, UniProt Q8N5J4 1-248); settings: protein: recombinant; tags: N-terminal GST; dsDNA, one strand shown
T8 sequence: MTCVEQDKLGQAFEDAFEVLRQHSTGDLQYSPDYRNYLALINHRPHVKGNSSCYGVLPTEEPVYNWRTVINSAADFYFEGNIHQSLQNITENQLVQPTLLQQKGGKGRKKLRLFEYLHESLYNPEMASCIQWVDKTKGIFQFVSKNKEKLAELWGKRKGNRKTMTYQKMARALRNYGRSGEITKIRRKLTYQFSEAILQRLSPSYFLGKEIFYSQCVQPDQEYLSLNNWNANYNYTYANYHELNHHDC
Summary of the method: as §1

ELF4 = ELF4 (Homo sapiens, UniProt Q99607 1-663); settings: protein: recombinant; tags: N-terminal GST; dsDNA, one strand shown
Summary of the method: as §1

ELK4 = molecular target: T9, ELK4 (Homo sapiens, UniProt P28324-2 1-405); settings: protein: recombinant; tags: N-terminal GST; dsDNA, one strand shown
T9 sequence: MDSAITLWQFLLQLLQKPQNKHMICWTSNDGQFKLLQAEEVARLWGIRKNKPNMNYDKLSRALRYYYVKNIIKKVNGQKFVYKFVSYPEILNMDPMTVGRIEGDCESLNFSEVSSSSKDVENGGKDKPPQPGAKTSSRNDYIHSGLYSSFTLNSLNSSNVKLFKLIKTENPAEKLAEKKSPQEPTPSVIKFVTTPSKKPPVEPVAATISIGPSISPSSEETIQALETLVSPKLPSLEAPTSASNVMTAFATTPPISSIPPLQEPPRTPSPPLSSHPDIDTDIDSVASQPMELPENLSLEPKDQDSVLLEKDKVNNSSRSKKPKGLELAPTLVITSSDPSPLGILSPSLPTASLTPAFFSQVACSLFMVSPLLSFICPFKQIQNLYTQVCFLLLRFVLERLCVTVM
Summary of the method: as §1

ETV2 = molecular target: T10, ETV2 (Homo sapiens, UniProt O00321 1-342); settings: protein: recombinant; tags: N-terminal GST; dsDNA, one strand shown
T10 sequence: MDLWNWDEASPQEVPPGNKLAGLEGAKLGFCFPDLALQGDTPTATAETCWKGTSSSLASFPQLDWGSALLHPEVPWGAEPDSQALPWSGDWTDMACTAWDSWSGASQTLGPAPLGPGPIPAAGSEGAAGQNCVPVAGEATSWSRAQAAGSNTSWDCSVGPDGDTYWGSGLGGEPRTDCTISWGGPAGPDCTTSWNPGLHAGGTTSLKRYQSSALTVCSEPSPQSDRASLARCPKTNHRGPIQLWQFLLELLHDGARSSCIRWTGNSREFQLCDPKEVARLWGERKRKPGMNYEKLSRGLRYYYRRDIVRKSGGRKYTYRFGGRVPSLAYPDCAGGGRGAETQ
Summary of the method: as §1

ELF3 = molecular target: T11, ELF3 (Homo sapiens, UniProt P78545 1-371); settings: protein: recombinant; tags: N-terminal GST; dsDNA, one strand shown
T11 sequence: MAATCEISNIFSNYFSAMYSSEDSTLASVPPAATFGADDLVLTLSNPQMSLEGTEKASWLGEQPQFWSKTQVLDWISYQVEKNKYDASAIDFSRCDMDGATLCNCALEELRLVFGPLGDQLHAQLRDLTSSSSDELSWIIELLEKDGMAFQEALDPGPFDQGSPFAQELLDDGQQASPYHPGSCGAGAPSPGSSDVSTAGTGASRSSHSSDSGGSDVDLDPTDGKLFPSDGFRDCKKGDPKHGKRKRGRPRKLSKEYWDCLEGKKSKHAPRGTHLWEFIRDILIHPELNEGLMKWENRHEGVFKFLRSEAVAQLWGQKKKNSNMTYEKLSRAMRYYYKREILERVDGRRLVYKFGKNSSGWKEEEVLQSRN
Summary of the method: as §1

CRX = CRX (Homo sapiens, UniProt O43186 1-299); settings: protein: recombinant; tags: N-terminal GST; dsDNA, one strand shown
Summary of the method: as §1

ETV1 = ETV1 (Homo sapiens, UniProt P50549 1-477); settings: protein: recombinant; tags: N-terminal GST; dsDNA, one strand shown
Summary of the method: as §1

ELF1, sequence (P32519 whole entry): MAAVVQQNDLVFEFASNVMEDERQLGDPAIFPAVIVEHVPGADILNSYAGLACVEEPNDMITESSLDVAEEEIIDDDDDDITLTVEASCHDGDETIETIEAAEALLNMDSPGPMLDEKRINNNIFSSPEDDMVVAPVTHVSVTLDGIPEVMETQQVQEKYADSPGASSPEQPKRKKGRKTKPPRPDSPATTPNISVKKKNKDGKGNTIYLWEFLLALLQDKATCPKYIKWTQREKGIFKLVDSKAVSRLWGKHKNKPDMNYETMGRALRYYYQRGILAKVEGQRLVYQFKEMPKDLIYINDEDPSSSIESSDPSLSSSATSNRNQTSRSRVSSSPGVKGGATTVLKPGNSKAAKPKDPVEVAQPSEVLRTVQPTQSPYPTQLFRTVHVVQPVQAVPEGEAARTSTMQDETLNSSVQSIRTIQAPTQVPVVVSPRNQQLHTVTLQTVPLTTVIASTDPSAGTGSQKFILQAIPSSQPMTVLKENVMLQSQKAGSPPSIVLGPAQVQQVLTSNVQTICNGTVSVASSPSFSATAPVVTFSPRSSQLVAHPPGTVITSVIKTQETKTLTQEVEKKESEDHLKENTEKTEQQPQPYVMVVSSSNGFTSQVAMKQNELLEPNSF
ETV5, sequence (P41161 whole entry): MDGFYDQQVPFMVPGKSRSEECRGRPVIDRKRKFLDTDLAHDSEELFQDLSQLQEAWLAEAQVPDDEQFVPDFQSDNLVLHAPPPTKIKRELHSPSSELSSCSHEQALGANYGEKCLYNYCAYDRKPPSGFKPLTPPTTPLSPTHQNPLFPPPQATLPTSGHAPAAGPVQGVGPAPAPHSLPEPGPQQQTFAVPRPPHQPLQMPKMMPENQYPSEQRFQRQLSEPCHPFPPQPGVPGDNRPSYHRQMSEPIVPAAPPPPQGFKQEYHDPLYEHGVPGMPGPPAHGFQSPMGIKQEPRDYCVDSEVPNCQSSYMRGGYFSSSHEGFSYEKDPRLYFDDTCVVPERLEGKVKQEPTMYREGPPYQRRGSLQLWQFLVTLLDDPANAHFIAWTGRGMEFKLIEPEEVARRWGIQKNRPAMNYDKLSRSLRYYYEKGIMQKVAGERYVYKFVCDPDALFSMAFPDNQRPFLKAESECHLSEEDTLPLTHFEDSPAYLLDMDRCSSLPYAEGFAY
HSF1, sequence (Q00613 whole entry): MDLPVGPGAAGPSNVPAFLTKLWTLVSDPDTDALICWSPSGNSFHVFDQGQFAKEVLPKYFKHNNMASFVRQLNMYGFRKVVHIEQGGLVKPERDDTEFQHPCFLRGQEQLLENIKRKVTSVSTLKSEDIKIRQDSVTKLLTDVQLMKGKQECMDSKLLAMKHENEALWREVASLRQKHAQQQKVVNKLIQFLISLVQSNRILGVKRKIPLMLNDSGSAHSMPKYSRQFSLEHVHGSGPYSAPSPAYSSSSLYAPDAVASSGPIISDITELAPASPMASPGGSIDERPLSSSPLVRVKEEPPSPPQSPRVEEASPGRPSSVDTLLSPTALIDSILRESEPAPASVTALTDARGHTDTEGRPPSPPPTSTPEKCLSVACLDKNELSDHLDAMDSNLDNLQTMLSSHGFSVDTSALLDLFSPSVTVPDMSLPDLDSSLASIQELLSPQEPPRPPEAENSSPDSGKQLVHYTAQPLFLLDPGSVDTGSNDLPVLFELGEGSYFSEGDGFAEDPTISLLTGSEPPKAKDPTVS
CRX, sequence (O43186 whole entry): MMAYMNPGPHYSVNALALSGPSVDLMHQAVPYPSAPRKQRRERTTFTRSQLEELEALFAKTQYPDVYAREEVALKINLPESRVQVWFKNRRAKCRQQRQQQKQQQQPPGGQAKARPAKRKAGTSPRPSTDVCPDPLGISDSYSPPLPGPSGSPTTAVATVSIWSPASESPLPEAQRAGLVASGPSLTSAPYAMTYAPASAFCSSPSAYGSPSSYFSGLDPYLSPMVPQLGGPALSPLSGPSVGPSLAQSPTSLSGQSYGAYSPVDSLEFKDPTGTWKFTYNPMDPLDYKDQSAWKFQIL
SPIB, sequence (Q01892 whole entry): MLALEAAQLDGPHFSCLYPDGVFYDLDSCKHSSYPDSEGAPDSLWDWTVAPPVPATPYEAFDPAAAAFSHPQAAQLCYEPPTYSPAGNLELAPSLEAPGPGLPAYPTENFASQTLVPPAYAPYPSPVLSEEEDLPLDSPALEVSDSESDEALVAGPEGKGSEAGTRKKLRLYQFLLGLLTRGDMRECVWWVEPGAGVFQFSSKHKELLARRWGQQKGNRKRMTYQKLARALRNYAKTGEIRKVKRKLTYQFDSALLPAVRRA
ETV1, sequence (P50549 whole entry): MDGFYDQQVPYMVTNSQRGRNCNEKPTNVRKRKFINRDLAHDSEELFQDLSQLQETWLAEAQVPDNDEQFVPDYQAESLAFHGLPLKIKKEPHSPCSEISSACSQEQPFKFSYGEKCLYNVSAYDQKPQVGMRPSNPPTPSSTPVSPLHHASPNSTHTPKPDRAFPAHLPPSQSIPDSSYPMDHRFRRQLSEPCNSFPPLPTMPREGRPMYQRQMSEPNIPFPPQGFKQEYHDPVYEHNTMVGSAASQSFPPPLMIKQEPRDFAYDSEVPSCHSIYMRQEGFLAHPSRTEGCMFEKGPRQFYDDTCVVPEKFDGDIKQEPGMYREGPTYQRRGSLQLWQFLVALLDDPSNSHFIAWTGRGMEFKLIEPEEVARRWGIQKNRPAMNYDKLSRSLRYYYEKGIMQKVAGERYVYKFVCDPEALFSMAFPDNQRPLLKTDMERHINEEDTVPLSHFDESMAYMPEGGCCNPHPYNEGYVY
ELF4, sequence (Q99607 whole entry): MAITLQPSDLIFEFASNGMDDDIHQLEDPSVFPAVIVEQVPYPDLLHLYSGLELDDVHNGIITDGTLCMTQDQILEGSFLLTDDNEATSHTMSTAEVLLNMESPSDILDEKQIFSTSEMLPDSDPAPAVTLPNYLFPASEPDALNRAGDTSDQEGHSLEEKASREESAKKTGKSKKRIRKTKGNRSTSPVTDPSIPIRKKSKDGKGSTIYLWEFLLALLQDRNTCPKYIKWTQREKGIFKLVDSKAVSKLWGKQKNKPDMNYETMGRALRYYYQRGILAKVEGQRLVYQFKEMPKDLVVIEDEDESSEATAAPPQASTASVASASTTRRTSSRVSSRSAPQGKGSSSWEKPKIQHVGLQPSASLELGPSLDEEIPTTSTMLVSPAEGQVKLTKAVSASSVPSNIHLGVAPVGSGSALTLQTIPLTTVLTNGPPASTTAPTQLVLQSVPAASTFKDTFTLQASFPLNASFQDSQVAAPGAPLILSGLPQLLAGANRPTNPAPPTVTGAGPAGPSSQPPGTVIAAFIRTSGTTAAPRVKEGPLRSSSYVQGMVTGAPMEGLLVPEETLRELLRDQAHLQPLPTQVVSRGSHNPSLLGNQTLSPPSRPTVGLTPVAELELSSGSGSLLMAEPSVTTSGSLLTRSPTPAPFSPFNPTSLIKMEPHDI

With TGTAAA the binding signal (FLI1) was 1.22 fold enrichment (6-mer frequency, TF over GST control), the binding signal (ELK1) was 1.06 fold enrichment (6-mer frequency, TF over GST control) and the binding signal (GABPA) was 1.08 fold enrichment (6-mer frequency, TF over GST control). The binding signal (ERG) was 1.15 fold enrichment (6-mer frequency, TF over GST control), the binding signal (ELF1) was 1.14 fold enrichment (6-mer frequency, TF over GST control) and the binding signal (EHF) was 1.13 fold enrichment (6-mer frequency, TF over GST control). The binding signal (SPI1) was 1.26 fold enrichment (6-mer frequency, TF over GST control), the binding signal (SPIB) was 1.2 fold enrichment (6-mer frequency, TF over GST control) and the binding signal (ELK3) was 1.09 fold enrichment (6-mer frequency, TF over GST control). The binding signal (FEV) was 1.08 fold enrichment (6-mer frequency, TF over GST control), the binding signal (ETV5) was 1.16 fold enrichment (6-mer frequency, TF over GST control) and the binding signal (HSF1) was 1.2 fold enrichment (6-mer frequency, TF over GST control). The binding signal (SPIC) was 1.24 fold enrichment (6-mer frequency, TF over GST control), the binding signal (ELF4) was 1.13 fold enrichment (6-mer frequency, TF over GST control) and the binding signal (ELK4) was 1.1 fold enrichment (6-mer frequency, TF over GST control). The binding signal (ETV2) was 1.16 fold enrichment (6-mer frequency, TF over GST control), the binding signal (ELF3) was 1.23 fold enrichment (6-mer frequency, TF over GST control) and the binding signal (CRX) was 1.2 fold enrichment (6-mer frequency, TF over GST control). The binding signal (ETV1) was 1.14 fold enrichment (6-mer frequency, TF over GST control).
